# In the library only some 4% were active in any assay of this set; here they are far more common.
# Mdm2-MdmX inh: disrupts the human Mdm2-MdmX interaction; O15151+Q00987; SaOS-2 split-luciferase Mdm2/MdmX complementation, luminescence; inhibition, % at 8 µM; 330,000 compounds, 3% hits;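 active = inhibition of at least 50% at 8 µM in the primary screen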
# Beta apoptosis: beta cell apoptosis inhibition; 300,000 compounds, 0.8% hits; AID 435005; protection from apoptosis, % (concentration not given with the values); INS-1E cytokine-induced death, ATP luminescence, 48 h; percent of positive-control rescue, neutral wells zero;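 active = Every replicate reaches about 75%, or at least half do and their mean reaches it too, limit read from the data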;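 note: 0% = cytokine-treated negative control wells and 100% = positive control rescue; higher means more ATP so stronger rescue from cytokine killing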
# Jurkat NFkB inh: inhibitors of the PMA/ionomycin-induced NF-kB reporter in Jurkat cells. PMA/ionomycin-induced NF-kB luciferase reporter, luminescence. 330,000 compounds, 0.53% hits. inhibition, % at 4 µM; in the data active = inhibition above about 50%
# Gli-Sufu block: antagonists of Gli-Sufu signaling | Sufu-KO-LIGHT fibroblasts, Gli luciferase reporter luminescence | inhibition, % at 5 µM | 340,000 compounds, 0.74% hits;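 active = inhibition above about 55%, limit read from the data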;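 note: 0% = DMSO-treated cells and 100% = wells with medium but no cells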
# 697 NFkB inh: lowers PMA/ionomycin-induced NF-kB signal in 697 B cells; 330,000 compounds, 0.33% hits; AID 435022; inhibition, % at 4 µM; 697 B-cell NF-kB luciferase reporter, 16 h; in the data active = inhibition above about 35%
# Mdm2 MdmX conf: human Mdm2/MdmX binding inhibition, confirmed; 10,000 compounds, 55% hits; shares compounds with Mdm2-MdmX inh; luminescent assay; inhibition, % at 8 µM; in the data active = inhibition above about 40%
# Full FLuc ctr: full-length luciferase inhibition in Mdm2/MdmX counter-screen | SaOS-2 full-length luciferase counterscreen, luminescence | shares compounds with Mdm2-MdmX inh | inhibition, % at 8 µM | 6,200 compounds, 77% hits;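 active = mean inhibition at 8 µM reaching about 37%, which flags the compound as non-specific, limit read from the data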;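 note: p53-null SaOS-2 cells with luciferase driven by a doxycycline-inducible promoter; compound on cells about two nights before reading with doxycycline added after day one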
# * hit, by the source's call; · = not tested or not shown.
SMILES,Mdm2-MdmX inh,Beta apoptosis,Jurkat NFkB inh,Gli-Sufu block,697 NFkB inh,Mdm2 MdmX conf,Full FLuc ctr
CCCCNc1c(-c2cccc(-c3ccc(OC)cc3)c2)nc2cc(C)ccn12,92*,56,-5,28,-24,-1,·
CCOC(=O)c1cc(-c2ccccc2)sc1NC(=O)CC,12,-4,-12,-4,10,·,·
Cc1cc(C)nc(NC(=S)Nc2cccc(Cl)c2Cl)c1,3,0,5,-13,-14,·,·
O=C(c1cccs1)c1no[n+]([O-])c1C(=O)c1cccs1,95*,47,5,24,12,-1,·
CCOC(=O)C(=O)N1CCC(C(=O)OCC)CC1,-19,-4,11,7,-2,·,·
Cc1ccc(-c2nc(C(=O)NCCCN(C)C)cc3c2[nH]c2ccccc23)cc1,66*,21,-36,7,6,27,·
COc1ccc(C(=O)N/C(=C/c2cccnc2)C(=O)N2CCCCCC2)cc1OC,22,-1,-11,-9,-12,·,·
CCOCCCN1C(=O)C(=O)N(CC(=O)N2c3ccccc3NC(=O)CC2C)C1=O (centres undefined),17,-1,-11,5,18,·,·
COc1ccc(O)c(/C=N/NC(=O)c2ccc(OCc3cccc(Br)c3)cc2)c1,68*,93*,26,26,-18,69*,33
Cc1ccc2c(c1)N(CCC(=O)NCc1cccnc1)C(=O)CO2,8,-4,4,3,0,·,·
O=C(NC1CC1)c1cccc(S(=O)(=O)Nc2ccccc2F)c1,20,·,-6,-1,3,·,·
CCN(CC)CCCCN1c2ccccc2Sc2ccccc21,59*,0,-11,14,-16,16,·
CCOC(=O)c1[nH]c(C)c(CN(C(C)=O)c2ccc(OCC)cc2)c1C,30,-4,34,14,2,·,·
COc1nccc(C(F)(F)F)c1C(=O)Nc1ccc(Cl)cc1,6,7,-10,4,13,·,·
O=C(/C=C/c1ccccc1Cl)Nc1ccc(-c2nnc3n2CCCCC3)cc1,-18,4,18,5,17,·,·
Cc1ccc(/C=C/C(=O)c2ccccc(=O)c2O)c(C)c1,67*,70,1,-2,-29,61*,19
Cc1ccccc1-c1nc(CN2CCC(C(=O)NC3CCN(Cc4ccccc4)CC3)CC2)c(C)o1,99*,-4,21,7,15,58*,75*
CCOC(=O)c1sc(NC(=O)c2cc(-c3ccc(C)cc3)nc3ccccc23)c(C#N)c1C,76*,11,0,41,-17,92*,50*
COc1ccc(-n2nc(C(=O)NCC(=O)NC(C)C)c3ccccc3c2=O)cc1OC,-2,-2,0,-1,1,·,·
Nc1c(S(=O)(=O)c2cccs2)c2nc3ccccc3nc2n1/N=C/c1cccc(O)c1,79*,14,-4,5,3,56*,86*
COc1ccccc1NS(=O)(=O)c1ccc2oc(SC(C)C(=O)N3CCNC3=O)nc2c1 (centres undefined),19,4,-15,5,-14,·,·
CCCN(CCC)CCCn1c(=O)[nH]c2ccccc21,7,0,9,15,12,·,·
COc1ccc([C@H]2CC(=O)C=C(c3ccc(F)cc3OCc3ccccc3)C2)cc1OC,33,14,-11,8,0,·,·
COc1ccc(CNCCC(c2ccc(OC(C)C)cc2)C(C)C)cc1OC (centres undefined),77*,86*,12,13,0,50*,67*
Cc1onc(-c2ccccc2)c1C(=O)NC(=S)NNC(=O)c1ccc(O)cc1O,59*,91*,12,14,-12,43*,71*
SMILES,Mdm2-MdmX inh,Beta apoptosis,Jurkat NFkB inh,Gli-Sufu block,697 NFkB inh,Mdm2 MdmX conf,Full FLuc ctr
CS(=O)(=O)c1ccc(NC(=O)CCN2C(=O)NC3(CCCC3)C2=O)cc1,-33,-2,1,-3,6,·,·
CCCN(CCC)c1ncnc2nc[nH]c12,72*,-10,20,-17,-45,64*,35
CCOc1cccc(/C=C/c2ccc3cccc(O)c3n2)c1O,67*,36,-81,5,-148,-36,·
COc1ccc(/C=N/Nc2cc(C)nc3ccccc23)cc1,98*,50,-55,55*,-38,57*,46*
COCCn1c(SC(C)C(=O)NCC2CCCO2)nc2sc3c(c2c1=O)CCC3 (centres undefined),3,·,22,9,1,·,·
CCNc1ccc(C(=O)OCC)cc1NC(=O)c1cccc(N(C)C)c1,58*,·,32,-5,-20,54*,65*
O=C(N/N=C/c1cn(-c2ccccc2)nc1-c1cccs1)c1ccc(Cl)cc1,52*,48,-22,-24,-7,31,·
CN=C1S/C(=C\c2cc(C)n(-c3ccccc3F)c2C)C(=O)N1C,56*,23,-114,45,-195,39,100*
CCOc1ccc(-n2c(C)c(C(=O)O)c3cc(OC)ccc32)cc1,9,·,-2,-24,3,·,·
Cc1[nH]c2ccccc2c1C(=O)CSc1n[nH]c(N)n1,-28,3,-11,28,-25,·,·
CCN(CCNCC(O)COc1ccccc1C(C)C)c1cccc(C)c1 (centres undefined),68*,29,-9,-3,1,41*,75*
CCOC(=O)N1CCC(N(CCN(C)C)C(=S)Nc2cc(Cl)cc(Cl)c2)CC1,67*,-12,2,0,13,42*,50*
COc1ccc(-c2c(-c3ccccc3)n(C)c3ccccc23)cc1,-2,3,12,-2,7,·,·
C=CC[C@@H](CC(=O)N(CCO)Cc1ccccc1)C(=O)N[C@H](COC(=O)[C@@H](CC=C)Cc1ccc(F)cc1)Cc1c[nH]c2ccccc12,88*,-4,-10,-6,-1,6,·
Cc1ccc(NC(=O)c2ccc(N/N=C/c3cccc(O)c3)c([N+](=O)[O-])c2)cc1,77*,63,0,7,-7,48*,76*
Cc1ccc(N(CC(=O)NC2CCCC2)C(=O)CNC(=O)c2cccs2)cc1C,-6,5,12,·,3,·,·
COC(=O)c1ccc(/C=C(/NC(=O)c2ccccc2)C(=O)N2CCOCC2)cc1,1,1,14,-3,-2,·,·
Cc1cccc(CNc2ncnc3ccc(-c4ccc5c(c4)OCCO5)cc23)c1,66*,108*,-2,-3,-28,33,·
CCCN1C/C(=C/c2ccc3c(c2)OCO3)C(=O)/C(=C/c2ccc3c(c2)OCO3)C1,99*,-3,-9,27,-19,36,68*
